Data taken from PubChem BioAssay AID651558 (National Center for Advancing Translational Sciences (NCATS), 2012).
Hit rate of the full screen: of about 1,200 compounds, about 480 (40%) were called active. Inconclusive results (about 29%) are left out. Calls come from the whole dose curve; as a rule, active = well fitted inhibition curve with a large enough effect; inconclusive = small, poorly fitted or top-dose-only effect; inactive = no such curve, though single readings can be large or run the other way. The list shows a part of the results.

Assay: qHTS Assay to Find Inhibitors of Chronic Active B-Cell Receptor Signaling: Hit Validation in Primary Screen; note: nearly all actives have a fitted effect of over 75% in size
Details: ABC-DLBCL IkB-luc/CBR ratio luminescence, 4 h; series mostly up to 46.1 µM; activity change, negative = inhibition: at the top concentration
Summary of the method: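 TMD8 ABC-DLBCL cells carrying doxycycline-inducible IkBa-green luciferase fusion and free red luciferase, 0.5% FBS, dosed 46 uM–3 nM with doxycycline for 4 h at 37C. Green/red luminescence ratio normalized to basal and 10 uM MG-132.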
% is set by controls: 0 for no effect and ±100 for the full control effect; potency is the fitted concentration of half-maximal effect.

SMILES	Potency	activity change, negative = inhibition
CCOc1cc(CNc2ccc3c(c2)OCCO3)cc(Br)c1OCC	5.17 µM (active)	–
CCc1ccc(S(=O)(=O)Nc2ccc(-c3ccc4nnc(C)n4n3)cc2)s1	14.6 µM (active)	–
CNC(=S)N/N=C(\C)c1cccc([N+](=O)[O-])c1	–	36% (inactive)
COc1cc(C(=O)N/N=C/c2cc([N+](=O)[O-])cs2)cc(OC)c1OC	20.6 µM (active)	–
COc1cccc(/C=N/NC(=O)c2[nH]nc3c2CCc2ccccc2-3)c1O	20.6 µM (active)	–
COc1ccc(NC(=O)C(=O)NCC2CCCN2S(=O)(=O)c2ccc(C)cc2)cc1 (stereo not given)	0.517 µM (active)	–
COc1ccc(S(=O)(=O)Nc2cc3c(C(C)=O)c(C)oc3c3ccccc23)cc1	2.06 µM (active)	–
COc1ccccc1-c1nnc2sc(-c3ccc(N(C)C)cc3)nn12	1.16 µM (active)	–
CC1=Nc2cc(C(=O)NCc3ccco3)ccc2Sc2ccc(C)cc21	1.84 µM (active)	–
Cc1ccc(NC(=S)NNC(C)(C)C)cc1	–	-1.5% (inactive)
CCOc1cc(/C=C(/C#N)C(=O)Nc2ccc(O)cc2)cc(Br)c1O	2.06 µM (active)	–
CCCNS(=O)(=O)c1cccc(C(=O)OCc2cc(=O)oc3cc(OC)ccc23)c1	9.2 µM (active)	–
CCO[C@H]1OC(C(=O)NCc2nc3ccccc3[nH]2)=C[C@@H](C2CC2)[C@@H]1CCCO	18.4 µM (active)	–
NS(=O)(=O)c1cc(C(=O)OCC(=O)N2CCc3ccccc3C2)ccc1Cl	–	-3.34% (inactive)
N#CC1=C2SCC(O)(c3ccccc3)N2C(=O)CC1c1cccs1 (stereo not given)	13 µM (active)	–
CCOc1ccc(N(CC(=O)Nc2ccccc2C)S(=O)(=O)c2c(C)noc2C)cc1	14.6 µM (active)	–
COc1cc(C(=O)NNC(=O)C2CC=CCC2C(=O)O)cc(OC)c1OC (stereo not given)	–	-8.53% (inactive)
COc1ccccc1NC(=O)c1c(N=Cc2c(O)ccc3ccccc23)cnn1C	3.26 µM (active)	–
COC(=O)c1[nH]c2c(c1C)C(=O)CC(c1ccccc1)C2 (stereo not given)	1.3 µM (active)	–
CCOc1ccc(OCc2ccc(C(=O)N/N=C(\C)c3ccccn3)cc2)cc1	–	-1.73% (inactive)
Cc1ccc(C(=O)c2cc([N+](=O)[O-])ccc2N2CCCCC2)cc1	2.31 µM (active)	–
O=c1cc(-c2cccc(F)c2)[nH]c2ccccc12	3.66 µM (active)	–

SMILES	Potency	activity change, negative = inhibition
CCOC(=O)c1c(C=O)c2sc(C)cc2n1C	–	42.4% (inactive)
C[C@H](Cc1ccccc1)Nc1ncnc2c1ncn2[C@@H]1O[C@H](CO)[C@@H](O)[C@H]1O	0.184 µM (active)	–
Cc1ccc(Nc2nc(-c3c(C)nc4ncccn34)cs2)cc1	4.11 µM (active)	–
O=C1N[C@H]2CC=C[C@H]2Nc2ccccc21	–	-10.4% (inactive)
COc1ccc(/C(C)=N/Nc2nc3ccccc3nc2C)cc1OC	–	-8.71% (inactive)
Cc1cc(C)c2nc(SCC(=O)N3CC(=O)Nc4ccccc43)c(C#N)cc2c1	3.66 µM (active)	–
O=C(Cc1ccc(-c2ccccc2)cc1)NCc1ccccc1	0.517 µM (active)	–
COc1ccccc1-c1nnc(Nc2nc3c(OC)cccc3s2)o1	0.366 µM (active)	–
N#C/C(=C\c1ccc(Cl)cc1)c1nc2ccccc2o1	–	-4.33% (inactive)
O=C(N/N=C/c1ccc(Cl)cc1)c1sccc1OCc1ccc(F)cc1	5.17 µM (active)	–
CC(=O)Nc1ccc(NS(=O)(=O)c2cc(-c3n[nH]c(=O)c4ccccc34)ccc2C)cc1	23.1 µM (active)	–
N#CC1=C(S)N(c2ccc(F)cc2)C(c2ccco2)NC1=O (stereo not given)	–	46.1% (inactive)
Cc1cccc(OCCCC(=O)NNC(=O)c2cccc(N(C)C)c2)c1	–	-9.42% (inactive)
CCOC(=O)C(C)Oc1cccc2c(=O)n(CC(=O)NCc3ccco3)ccc12 (stereo not given)	18.4 µM (active)	–
COc1cc(-c2noc(C)c2-c2ccc(N(C)C)nc2)cc(OC)c1OC	2.31 µM (active)	–
COc1cc(/C=C/c2ccc3cccc(O)c3n2)c(Br)cc1O	18.4 µM (active)	–
Cc1csc(NC(=S)NC(=O)c2ccccc2)n1	–	-4.88% (inactive)
OC(C#Cc1ccccn1)c1cccs1 (stereo not given)	–	-5.48% (inactive)
NC(=S)N/N=C/c1ccccc1OC(=O)/C=C/c1ccccc1	–	-8.27% (inactive)
COc1cc(OC)cc(C(=O)N[C@H](C(=O)Nc2nc3ccccc3[nH]2)C(C)C)c1	1.84 µM (active)	–
CCOc1c(Cl)cc(CNCC(C)C)cc1OC	–	-6.38% (inactive)
COc1ccc(/C=N/NC(=O)c2[nH]c3ccc(Cl)cc3c2-c2ccccc2)c(C(=O)O)c1OC	–	11.9% (inactive)

SMILES	Potency	activity change, negative = inhibition
COc1ccc(C2CC(=O)Oc3cc(OC)c(OC)c(OC)c32)cc1 (stereo not given)	–	-19.3% (inactive)
Cc1ccc(S(=O)(=O)Nc2cccc3cccnc23)cc1	8.2 µM (active)	–
CSc1nc(N(C)NC(=O)c2ccc(Cl)cc2)c2ccccc2n1	–	37.4% (inactive)
COc1ccc(OC)c(C2CC(=O)Nc3n[nH]c(-c4ccccc4)c32)c1 (stereo not given)	–	110% (inactive)
Cc1cccc(C)c1OCC(=O)N/N=C/C=C/c1ccco1	–	-9.1% (inactive)
COCCOC(=O)c1[nH]c2c(c1C)C(=O)CC(c1ccccc1)C2 (stereo not given)	–	61.1% (inactive)
CCOC(=O)C(C)Oc1cccc2c(=O)n(CC(=O)NCc3ccccc3)ccc12 (stereo not given)	4.11 µM (active)	–
CCN(CC)C(=S)NC(=O)c1ccc(F)cc1	–	-2.9% (inactive)
COc1c(Cl)cc(C(=O)NN)cc1Cl	–	-0.709% (inactive)
O=S(=O)(Nc1cccc2cccnc12)c1ccccc1	13 µM (active)	–
Cc1ccccc1C1=NC(C(F)(F)F)(C(F)(F)F)c2c(n(C)c(=O)n(C)c2=O)N1	–	-19.6% (inactive)
NCCNC(=O)Cc1cccc(NC(=O)Cc2ccc(Nc3ncnc4c3ncn4[C@@H]3O[C@H](CO)[C@@H](O)[C@H]3O)cc2)c1	1.46 µM (active)	–
O=C(CSc1ncn[nH]1)Nc1nnc(-c2ccccc2)s1	0.231 µM (active)	–
O=C(COc1ccc(-c2ccccc2)cc1)N1CCN(S(=O)(=O)Cc2ccccc2)CC1	–	28% (inactive)
NC(=O)c1c(NC(=O)CSc2nc(N)cc(=O)[nH]2)sc2c1CCCC2	9.2 µM (active)	–
Cc1ccc(NC(=O)/C=C/c2ccco2)nc1	1.16 µM (active)	–
CN(C)c1ccc2c(c1)OC(N)=C(C#N)C2c1cccc(F)c1 (stereo not given)	0.82 µM (active)	–
O=C(CNCc1ccccc1)Nc1ccc(Oc2ccccc2)cc1	–	-2.09% (inactive)
CCn1c(=O)c([N+](=O)[O-])c(Cl)c2ccccc21	6.51 µM (active)	–
O=C(NC(=S)Nc1cccc(F)c1)c1cccc([N+](=O)[O-])c1	–	-2.56% (inactive)
CC(NC(=O)c1ccc(S(=O)(=O)NCc2ccco2)cc1)c1ccc(F)cc1 (stereo not given)	–	-8.65% (inactive)
